Common to all, as to assay: DAPPL (digital affinity profiling via proximity ligation, sequencing); 10 mM Tris-HCl pH 7.5, 50 mM NaCl, 1 mM DTT, 4% glycerol, room temperature, 30 min; GST-TFs on glutathione beads, 16-mer random dsDNA library, 0.1% formaldehyde crosslink after washing; high values mean tight binding
Test [1] has as its target T1, FEV (Homo sapiens, UniProt Q99581 1-238).
T1 sequence: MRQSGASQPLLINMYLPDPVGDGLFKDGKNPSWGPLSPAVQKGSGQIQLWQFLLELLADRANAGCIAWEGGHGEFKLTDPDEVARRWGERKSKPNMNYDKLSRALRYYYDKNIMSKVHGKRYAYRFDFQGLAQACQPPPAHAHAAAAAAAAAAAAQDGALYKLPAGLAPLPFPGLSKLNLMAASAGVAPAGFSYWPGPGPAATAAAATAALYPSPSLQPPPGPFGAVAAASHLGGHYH
As to conditions: protein: recombinant; tags: N-terminal GST; dsDNA, one strand shown. The gist of the method: (§1)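 Human transcription factors fused to GST were expressed in yeast, captured on glutathione beads, given DNA barcodes and pooled with a GST-only negative control. Pools were incubated with 200 nmole of a 16-mer random double-stranded DNA library in Tris/NaCl/DTT/glycerol buffer at room temperature for 30 min. They were then washed, crosslinked with 0.1% formaldehyde, proximity-ligated (BsaI/T4 ligase, 1 h, 37 °C), PCR-amplified and sequenced on an Illumina NextSeq500. Binding signal is each 6-mer's read frequency for a factor divided by its frequency for the GST control.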

Test [2] deals with ETV5 (Homo sapiens, UniProt P41161 1-510). The following applies: protein: recombinant; tags: N-terminal GST; dsDNA, one strand shown. The method in brief:
as §1

In test [3] the target is HSF1 (Homo sapiens, UniProt Q00613 1-529). The following applies: protein: recombinant; tags: N-terminal GST; chain copies: 3; dsDNA, one strand shown. The gist of the method:
as §1

The target of test [4] is T2, SPIC (Homo sapiens, UniProt Q8N5J4 1-248).
T2 sequence: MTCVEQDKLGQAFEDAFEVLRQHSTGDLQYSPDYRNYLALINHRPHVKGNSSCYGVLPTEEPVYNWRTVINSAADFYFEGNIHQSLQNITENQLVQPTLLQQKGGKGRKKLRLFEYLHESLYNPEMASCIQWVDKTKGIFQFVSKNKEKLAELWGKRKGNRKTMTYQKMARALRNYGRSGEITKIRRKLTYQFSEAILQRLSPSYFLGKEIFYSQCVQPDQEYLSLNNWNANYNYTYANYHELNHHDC
The following applies: protein: recombinant; tags: N-terminal GST; dsDNA, one strand shown. The gist of the method:
as §1

In test [5] the target is ELF4 (Homo sapiens, UniProt Q99607 1-663). The following applies: protein: recombinant; tags: N-terminal GST; dsDNA, one strand shown. The gist of the method: as §1
The target of test [6] is T3, ELK4 (Homo sapiens, UniProt P28324-2 1-405).
T3 sequence: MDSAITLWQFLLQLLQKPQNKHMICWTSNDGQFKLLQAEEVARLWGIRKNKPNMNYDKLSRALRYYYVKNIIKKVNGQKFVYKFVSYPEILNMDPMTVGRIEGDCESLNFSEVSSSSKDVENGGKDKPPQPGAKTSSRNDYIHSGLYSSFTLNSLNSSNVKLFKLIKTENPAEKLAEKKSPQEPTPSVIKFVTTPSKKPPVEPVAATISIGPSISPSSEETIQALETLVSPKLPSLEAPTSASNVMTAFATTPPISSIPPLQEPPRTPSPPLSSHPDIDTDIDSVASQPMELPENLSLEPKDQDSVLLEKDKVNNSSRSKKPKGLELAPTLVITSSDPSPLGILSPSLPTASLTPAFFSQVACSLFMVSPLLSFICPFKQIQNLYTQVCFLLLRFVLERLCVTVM
The following applies: protein: recombinant; tags: N-terminal GST; dsDNA, one strand shown. The method in brief: as §1

The target in test [7] is T4, ETV2 (Homo sapiens, UniProt O00321 1-342).
T4 sequence: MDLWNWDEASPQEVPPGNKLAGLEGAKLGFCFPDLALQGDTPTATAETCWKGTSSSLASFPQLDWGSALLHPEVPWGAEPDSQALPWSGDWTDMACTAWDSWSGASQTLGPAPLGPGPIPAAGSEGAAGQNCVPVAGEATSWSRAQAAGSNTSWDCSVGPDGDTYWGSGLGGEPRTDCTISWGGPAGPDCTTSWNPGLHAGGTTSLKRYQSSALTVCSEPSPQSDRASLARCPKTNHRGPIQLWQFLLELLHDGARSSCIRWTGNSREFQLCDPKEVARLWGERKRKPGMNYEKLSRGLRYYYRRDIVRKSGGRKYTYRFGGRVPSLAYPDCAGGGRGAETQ
The following applies: protein: recombinant; tags: N-terminal GST; dsDNA, one strand shown. The method in brief:
as §1

Test [8] has as its target T5, ELF3 (Homo sapiens, UniProt P78545 1-371).
T5 sequence: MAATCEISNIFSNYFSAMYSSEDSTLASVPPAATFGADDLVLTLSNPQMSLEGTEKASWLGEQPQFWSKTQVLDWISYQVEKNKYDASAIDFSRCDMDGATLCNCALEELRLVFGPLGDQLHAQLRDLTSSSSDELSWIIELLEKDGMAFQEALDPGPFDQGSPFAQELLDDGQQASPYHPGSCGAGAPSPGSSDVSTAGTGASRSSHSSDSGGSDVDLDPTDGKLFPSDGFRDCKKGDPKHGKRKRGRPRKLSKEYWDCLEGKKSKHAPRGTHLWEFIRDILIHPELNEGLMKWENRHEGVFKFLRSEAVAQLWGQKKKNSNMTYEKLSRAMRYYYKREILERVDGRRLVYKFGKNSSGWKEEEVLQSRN
The following applies: protein: recombinant; tags: N-terminal GST; dsDNA, one strand shown. The method in brief: as §1

Test [9] deals with CRX (Homo sapiens, UniProt O43186 1-299). The following applies: protein: recombinant; tags: N-terminal GST; dsDNA, one strand shown. The method in brief:
as §1

For test [10], the target named is ETV1 (Homo sapiens, UniProt P50549 1-477). As to conditions: protein: recombinant; tags: N-terminal GST; dsDNA, one strand shown. The gist of the method: as §1
Test [11] addresses T6, ERF (Homo sapiens, UniProt P50548 1-548).
T6 sequence: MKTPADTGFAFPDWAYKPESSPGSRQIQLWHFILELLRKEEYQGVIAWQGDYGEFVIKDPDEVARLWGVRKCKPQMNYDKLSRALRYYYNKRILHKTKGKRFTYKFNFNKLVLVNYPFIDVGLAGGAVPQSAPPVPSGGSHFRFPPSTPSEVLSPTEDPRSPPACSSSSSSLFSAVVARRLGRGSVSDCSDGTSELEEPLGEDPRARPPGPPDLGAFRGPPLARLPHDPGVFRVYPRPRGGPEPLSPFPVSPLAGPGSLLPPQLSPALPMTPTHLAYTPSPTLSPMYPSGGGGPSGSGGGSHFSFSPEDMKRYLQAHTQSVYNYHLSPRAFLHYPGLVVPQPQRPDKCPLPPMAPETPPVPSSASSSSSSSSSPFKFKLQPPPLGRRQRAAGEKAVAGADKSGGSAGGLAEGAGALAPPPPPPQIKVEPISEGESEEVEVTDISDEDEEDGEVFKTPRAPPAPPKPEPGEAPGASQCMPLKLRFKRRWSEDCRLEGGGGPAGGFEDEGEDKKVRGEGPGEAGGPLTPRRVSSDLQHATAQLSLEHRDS
As to conditions: protein: recombinant; tags: N-terminal GST; dsDNA, one strand shown. The method in brief: as §1

The target of test [12] is T7, ETV3L (Homo sapiens, UniProt Q6ZN32 1-361).
T7 sequence: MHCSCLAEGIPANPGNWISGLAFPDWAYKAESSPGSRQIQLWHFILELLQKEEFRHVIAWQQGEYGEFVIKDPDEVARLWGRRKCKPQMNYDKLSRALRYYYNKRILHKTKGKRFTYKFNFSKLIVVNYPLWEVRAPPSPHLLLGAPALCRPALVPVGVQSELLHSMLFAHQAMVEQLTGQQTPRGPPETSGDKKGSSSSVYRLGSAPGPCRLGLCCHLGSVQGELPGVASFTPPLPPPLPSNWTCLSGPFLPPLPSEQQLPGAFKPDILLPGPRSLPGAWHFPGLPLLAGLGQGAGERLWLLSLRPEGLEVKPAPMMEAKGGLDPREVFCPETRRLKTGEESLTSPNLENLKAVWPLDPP
The following applies: protein: recombinant; tags: N-terminal GST; dsDNA, one strand shown. The method in brief: as §1

Test [13] addresses T8, ETS2 (Homo sapiens, UniProt P15036 1-469).
T8 sequence: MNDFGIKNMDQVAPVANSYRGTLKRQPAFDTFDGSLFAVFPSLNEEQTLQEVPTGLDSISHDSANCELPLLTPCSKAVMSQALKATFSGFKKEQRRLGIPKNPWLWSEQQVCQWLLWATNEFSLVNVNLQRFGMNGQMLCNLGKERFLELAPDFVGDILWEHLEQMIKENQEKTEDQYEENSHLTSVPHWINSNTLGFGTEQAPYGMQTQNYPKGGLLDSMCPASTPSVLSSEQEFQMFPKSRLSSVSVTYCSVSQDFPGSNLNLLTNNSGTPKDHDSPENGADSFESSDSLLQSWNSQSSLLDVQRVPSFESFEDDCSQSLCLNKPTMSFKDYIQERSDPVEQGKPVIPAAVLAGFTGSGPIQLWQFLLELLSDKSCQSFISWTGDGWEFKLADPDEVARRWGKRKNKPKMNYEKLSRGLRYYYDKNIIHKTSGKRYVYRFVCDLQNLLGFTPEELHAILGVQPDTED
The following applies: protein: recombinant; tags: N-terminal GST; dsDNA, one strand shown. The gist of the method:
as §1

Test [14] has as its target T9, SPDEF (Homo sapiens, UniProt O95238 1-335).
T9 sequence: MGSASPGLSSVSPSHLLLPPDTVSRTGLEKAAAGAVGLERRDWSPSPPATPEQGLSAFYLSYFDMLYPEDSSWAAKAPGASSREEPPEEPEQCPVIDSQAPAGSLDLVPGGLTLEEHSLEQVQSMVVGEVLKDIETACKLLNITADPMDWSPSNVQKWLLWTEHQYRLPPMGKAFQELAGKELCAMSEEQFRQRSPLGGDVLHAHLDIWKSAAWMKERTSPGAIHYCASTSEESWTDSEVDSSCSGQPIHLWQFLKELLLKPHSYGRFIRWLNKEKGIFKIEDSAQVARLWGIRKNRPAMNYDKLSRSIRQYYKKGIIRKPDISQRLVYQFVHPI
As to conditions: protein: recombinant; tags: N-terminal GST; dsDNA, one strand shown. The method in brief:
as §1

Test [15] deals with T10, ETV7 (Homo sapiens, UniProt Q9Y603 1-341).
T10 sequence: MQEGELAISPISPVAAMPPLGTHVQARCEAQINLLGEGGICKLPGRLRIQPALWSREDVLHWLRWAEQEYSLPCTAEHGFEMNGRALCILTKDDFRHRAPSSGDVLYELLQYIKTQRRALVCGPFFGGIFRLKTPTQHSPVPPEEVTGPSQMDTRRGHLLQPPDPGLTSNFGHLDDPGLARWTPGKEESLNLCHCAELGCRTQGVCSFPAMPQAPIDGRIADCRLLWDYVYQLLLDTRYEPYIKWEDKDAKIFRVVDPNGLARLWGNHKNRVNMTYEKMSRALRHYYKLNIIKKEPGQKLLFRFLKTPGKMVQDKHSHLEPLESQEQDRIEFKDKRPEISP
The following applies: protein: recombinant; tags: N-terminal GST; dsDNA, one strand shown. The method in brief:
as §1

The target of test [16] is T11, ELF5 (Homo sapiens, UniProt Q9UKW6-2 1-255).
T11 sequence: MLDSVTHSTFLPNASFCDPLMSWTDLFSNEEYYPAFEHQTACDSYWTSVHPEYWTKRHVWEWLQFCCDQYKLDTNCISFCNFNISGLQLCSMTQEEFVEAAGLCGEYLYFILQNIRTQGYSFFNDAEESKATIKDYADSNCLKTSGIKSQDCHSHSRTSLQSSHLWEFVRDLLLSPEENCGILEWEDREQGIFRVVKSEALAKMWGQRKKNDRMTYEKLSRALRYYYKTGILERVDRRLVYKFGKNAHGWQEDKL
As to conditions: protein: recombinant; tags: N-terminal GST; dsDNA, one strand shown. The gist of the method:
as §1

Test [17] has as its target T12, ETV3 (Homo sapiens, UniProt P41162-2 1-143).
T12 sequence: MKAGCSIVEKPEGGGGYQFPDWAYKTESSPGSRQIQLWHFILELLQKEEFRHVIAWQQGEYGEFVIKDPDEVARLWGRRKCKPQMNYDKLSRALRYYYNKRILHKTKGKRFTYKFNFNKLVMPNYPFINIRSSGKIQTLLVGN
The following applies: protein: recombinant; tags: N-terminal GST; dsDNA, one strand shown. The method in brief:
as §1

In test [18] the target is ETV6 (Homo sapiens, UniProt P41212 1-452). The following applies: protein: recombinant; tags: N-terminal GST; dsDNA, one strand shown. The gist of the method: as §1
Sequence of ETV6 (P41212 whole entry): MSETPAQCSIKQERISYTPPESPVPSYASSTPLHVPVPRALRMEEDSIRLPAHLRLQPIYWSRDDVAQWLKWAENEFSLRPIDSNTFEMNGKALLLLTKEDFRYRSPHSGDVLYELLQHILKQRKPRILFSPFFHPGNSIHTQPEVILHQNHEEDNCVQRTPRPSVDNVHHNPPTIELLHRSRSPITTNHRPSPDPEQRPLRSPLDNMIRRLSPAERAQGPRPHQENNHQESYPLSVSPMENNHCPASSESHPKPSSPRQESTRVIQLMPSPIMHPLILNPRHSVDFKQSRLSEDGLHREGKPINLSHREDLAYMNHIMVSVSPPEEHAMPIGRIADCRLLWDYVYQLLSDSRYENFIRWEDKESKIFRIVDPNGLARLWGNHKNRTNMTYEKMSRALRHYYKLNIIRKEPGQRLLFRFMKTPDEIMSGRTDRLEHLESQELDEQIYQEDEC

Sequence of ELF4 (Q99607 whole entry): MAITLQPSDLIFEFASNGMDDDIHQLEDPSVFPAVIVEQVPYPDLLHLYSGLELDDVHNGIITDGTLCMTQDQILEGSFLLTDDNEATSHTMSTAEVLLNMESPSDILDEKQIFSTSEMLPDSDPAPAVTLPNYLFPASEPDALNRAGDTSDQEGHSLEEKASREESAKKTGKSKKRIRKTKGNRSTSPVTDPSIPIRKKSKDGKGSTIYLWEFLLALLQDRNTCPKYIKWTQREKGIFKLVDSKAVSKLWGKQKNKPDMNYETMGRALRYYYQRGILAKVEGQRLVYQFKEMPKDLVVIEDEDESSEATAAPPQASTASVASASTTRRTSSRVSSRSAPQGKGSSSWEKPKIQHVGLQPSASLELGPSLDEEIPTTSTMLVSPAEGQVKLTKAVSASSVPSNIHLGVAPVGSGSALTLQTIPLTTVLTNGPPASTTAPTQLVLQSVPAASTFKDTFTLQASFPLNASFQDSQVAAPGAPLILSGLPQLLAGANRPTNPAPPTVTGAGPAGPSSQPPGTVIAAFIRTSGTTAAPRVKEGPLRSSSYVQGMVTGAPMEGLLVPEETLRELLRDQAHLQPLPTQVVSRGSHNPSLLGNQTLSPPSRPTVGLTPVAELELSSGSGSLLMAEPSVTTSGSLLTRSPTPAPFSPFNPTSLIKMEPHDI
Sequence of ETV5 (P41161 whole entry): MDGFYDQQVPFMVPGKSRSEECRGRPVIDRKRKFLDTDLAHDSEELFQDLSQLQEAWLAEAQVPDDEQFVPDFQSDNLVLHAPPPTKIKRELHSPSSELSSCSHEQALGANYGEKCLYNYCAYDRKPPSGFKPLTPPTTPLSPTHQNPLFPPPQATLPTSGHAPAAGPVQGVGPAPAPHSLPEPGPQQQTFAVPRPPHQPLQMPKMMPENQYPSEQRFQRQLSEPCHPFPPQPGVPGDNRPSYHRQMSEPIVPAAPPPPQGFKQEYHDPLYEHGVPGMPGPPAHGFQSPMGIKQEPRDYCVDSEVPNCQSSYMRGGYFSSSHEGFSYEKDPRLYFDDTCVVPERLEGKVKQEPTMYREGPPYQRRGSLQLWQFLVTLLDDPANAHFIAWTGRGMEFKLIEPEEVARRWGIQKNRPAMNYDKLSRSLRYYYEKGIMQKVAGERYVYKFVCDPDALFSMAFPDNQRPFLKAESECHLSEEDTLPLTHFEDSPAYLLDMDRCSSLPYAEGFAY
Sequence of CRX (O43186 whole entry): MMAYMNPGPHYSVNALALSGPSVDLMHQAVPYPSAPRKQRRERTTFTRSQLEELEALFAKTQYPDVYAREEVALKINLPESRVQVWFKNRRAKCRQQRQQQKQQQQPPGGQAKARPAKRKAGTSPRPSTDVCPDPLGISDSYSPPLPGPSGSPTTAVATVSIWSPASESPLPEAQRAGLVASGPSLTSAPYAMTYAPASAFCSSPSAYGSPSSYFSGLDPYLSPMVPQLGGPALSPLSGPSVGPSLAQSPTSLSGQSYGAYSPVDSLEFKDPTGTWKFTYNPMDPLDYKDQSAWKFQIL
Sequence of ETV1 (P50549 whole entry): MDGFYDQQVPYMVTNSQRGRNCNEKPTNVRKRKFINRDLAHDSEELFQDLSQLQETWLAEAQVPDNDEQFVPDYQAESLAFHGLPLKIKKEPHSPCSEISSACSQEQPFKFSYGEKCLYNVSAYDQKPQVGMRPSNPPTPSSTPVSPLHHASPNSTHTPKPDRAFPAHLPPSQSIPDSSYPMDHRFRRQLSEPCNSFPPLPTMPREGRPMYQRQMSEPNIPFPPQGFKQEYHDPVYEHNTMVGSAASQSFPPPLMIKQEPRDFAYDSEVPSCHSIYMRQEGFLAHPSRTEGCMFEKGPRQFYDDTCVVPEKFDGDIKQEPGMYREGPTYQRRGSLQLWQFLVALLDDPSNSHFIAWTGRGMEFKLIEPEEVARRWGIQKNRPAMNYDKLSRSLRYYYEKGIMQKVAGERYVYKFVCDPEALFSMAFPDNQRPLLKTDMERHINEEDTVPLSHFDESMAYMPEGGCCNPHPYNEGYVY
Sequence of HSF1 (Q00613 whole entry): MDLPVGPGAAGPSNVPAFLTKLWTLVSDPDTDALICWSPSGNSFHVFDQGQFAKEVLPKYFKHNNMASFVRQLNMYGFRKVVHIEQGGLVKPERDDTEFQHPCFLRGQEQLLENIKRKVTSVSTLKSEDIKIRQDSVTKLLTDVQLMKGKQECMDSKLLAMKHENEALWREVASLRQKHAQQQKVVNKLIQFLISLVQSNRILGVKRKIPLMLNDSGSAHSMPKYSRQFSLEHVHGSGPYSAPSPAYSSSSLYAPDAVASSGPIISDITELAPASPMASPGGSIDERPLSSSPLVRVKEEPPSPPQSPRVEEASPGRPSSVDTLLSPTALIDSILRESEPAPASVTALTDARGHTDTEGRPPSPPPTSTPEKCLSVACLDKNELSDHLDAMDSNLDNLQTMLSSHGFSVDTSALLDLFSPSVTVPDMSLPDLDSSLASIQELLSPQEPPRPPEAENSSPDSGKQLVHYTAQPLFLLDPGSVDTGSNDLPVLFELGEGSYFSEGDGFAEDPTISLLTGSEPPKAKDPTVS

GGCTCC: the binding signal in test [1] was 1.35 fold enrichment (6-mer frequency, TF over GST control); in [2] it was 1.37 fold enrichment (6-mer frequency, TF over GST control); in [3], 1.13 fold enrichment (6-mer frequency, TF over GST control); in test [4], 1.16 fold enrichment (6-mer frequency, TF over GST control); in test [5] it was 1.24 fold enrichment (6-mer frequency, TF over GST control); in test [6], 1.29 fold enrichment (6-mer frequency, TF over GST control). Further, the binding signal is 1.43 fold enrichment (6-mer frequency, TF over GST control) in test [7]; 1.32 fold enrichment (6-mer frequency, TF over GST control) in test [8]; 1.1 fold enrichment (6-mer frequency, TF over GST control) in test [9]; 1.24 fold enrichment (6-mer frequency, TF over GST control) in test [10]; 1.28 fold enrichment (6-mer frequency, TF over GST control) in test [11]; 1.27 fold enrichment (6-mer frequency, TF over GST control) in test [12]. Also, the binding signal in [13] is 1.21 fold enrichment (6-mer frequency, TF over GST control); in test [14] it was 1.48 fold enrichment (6-mer frequency, TF over GST control); in test [15], 1.25 fold enrichment (6-mer frequency, TF over GST control); in [16], 1.33 fold enrichment (6-mer frequency, TF over GST control); in test [17] it was 1.3 fold enrichment (6-mer frequency, TF over GST control); in test [18] it was 1.25 fold enrichment (6-mer frequency, TF over GST control).

The values above are taken from paper PMC7862700, “An all-to-all approach to the identification of sequence-specific readers for epigenetic DNA modifications on cytosine”.
